The record followed here is publication PMC7862700, “An all-to-all approach to the identification of sequence-specific readers for epigenetic DNA modifications on cytosine”.

Holding throughout (assay): DAPPL (digital affinity profiling via proximity ligation, sequencing); 10 mM Tris-HCl pH 7.5, 50 mM NaCl, 1 mM DTT, 4% glycerol, room temperature, 30 min; GST-TFs on glutathione beads, 16-mer random dsDNA library, 0.1% formaldehyde crosslink after washing; high values mean tight binding
One experiment concerns the target T1, FEV (Homo sapiens, UniProt Q99581 1-238).
T1 sequence: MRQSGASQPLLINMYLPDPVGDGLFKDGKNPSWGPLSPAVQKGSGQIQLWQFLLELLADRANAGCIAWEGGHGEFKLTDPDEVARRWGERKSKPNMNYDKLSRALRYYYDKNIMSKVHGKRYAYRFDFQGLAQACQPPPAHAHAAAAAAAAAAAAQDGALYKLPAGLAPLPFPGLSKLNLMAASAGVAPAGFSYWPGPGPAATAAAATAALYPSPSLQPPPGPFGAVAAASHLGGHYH
The note with it: protein: recombinant; tags: N-terminal GST; dsDNA, one strand shown. The essentials:
(§1)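 After expression in yeast as GST fusions, human transcription factors were bound to glutathione beads, DNA-barcoded and mixed with a tag-only sample. The pools were incubated with 200 nmole of a 16-mer random double-stranded DNA library in Tris/NaCl/DTT/glycerol buffer (30 min, room temperature), washed and crosslinked with 0.1% formaldehyde. Proximity ligation with BsaI/T4 ligase ran for 1 h at 37 °C, before PCR amplification and sequencing on an Illumina NextSeq500. Binding signal is a hexamer's read frequency for a factor divided by its frequency for the tag-only sample.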

For a further experiment, the target named is ETV5 (Homo sapiens, UniProt P41161 1-510). The note with it: protein: recombinant; tags: N-terminal GST; dsDNA, one strand shown. Put shortly: as §1
ETV5, sequence (P41161 whole entry): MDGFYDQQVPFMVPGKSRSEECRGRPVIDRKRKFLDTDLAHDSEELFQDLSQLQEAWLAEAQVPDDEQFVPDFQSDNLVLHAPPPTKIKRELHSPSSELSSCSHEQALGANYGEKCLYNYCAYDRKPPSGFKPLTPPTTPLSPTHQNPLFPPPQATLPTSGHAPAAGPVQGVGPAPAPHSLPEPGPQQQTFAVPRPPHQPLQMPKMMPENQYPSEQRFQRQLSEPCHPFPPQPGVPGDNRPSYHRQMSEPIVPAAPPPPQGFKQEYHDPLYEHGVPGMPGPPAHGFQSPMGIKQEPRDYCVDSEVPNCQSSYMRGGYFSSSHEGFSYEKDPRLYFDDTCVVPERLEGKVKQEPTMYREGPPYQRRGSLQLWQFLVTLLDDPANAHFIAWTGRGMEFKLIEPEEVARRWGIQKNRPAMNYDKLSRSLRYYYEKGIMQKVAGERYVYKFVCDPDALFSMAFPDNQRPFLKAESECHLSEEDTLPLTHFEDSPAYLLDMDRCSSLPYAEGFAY
The next experiment deals with HSF1 (Homo sapiens, UniProt Q00613 1-529). The note with it: protein: recombinant; tags: N-terminal GST; chain copies: 3; dsDNA, one strand shown. Put shortly:
as §1

The target in the next experiment is T2, SPIC (Homo sapiens, UniProt Q8N5J4 1-248).
T2 sequence: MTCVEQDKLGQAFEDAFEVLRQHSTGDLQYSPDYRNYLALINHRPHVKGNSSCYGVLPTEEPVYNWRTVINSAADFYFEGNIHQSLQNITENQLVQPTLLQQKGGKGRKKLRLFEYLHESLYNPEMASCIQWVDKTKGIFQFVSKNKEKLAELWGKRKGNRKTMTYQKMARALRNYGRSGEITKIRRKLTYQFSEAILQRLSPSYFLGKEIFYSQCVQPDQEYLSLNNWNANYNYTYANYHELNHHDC
The settings on record: protein: recombinant; tags: N-terminal GST; dsDNA, one strand shown. Put shortly:
as §1

The target of the next experiment is ELF4 (Homo sapiens, UniProt Q99607 1-663). The settings on record: protein: recombinant; tags: N-terminal GST; dsDNA, one strand shown. Put shortly: as §1
ELF4, sequence (Q99607 whole entry): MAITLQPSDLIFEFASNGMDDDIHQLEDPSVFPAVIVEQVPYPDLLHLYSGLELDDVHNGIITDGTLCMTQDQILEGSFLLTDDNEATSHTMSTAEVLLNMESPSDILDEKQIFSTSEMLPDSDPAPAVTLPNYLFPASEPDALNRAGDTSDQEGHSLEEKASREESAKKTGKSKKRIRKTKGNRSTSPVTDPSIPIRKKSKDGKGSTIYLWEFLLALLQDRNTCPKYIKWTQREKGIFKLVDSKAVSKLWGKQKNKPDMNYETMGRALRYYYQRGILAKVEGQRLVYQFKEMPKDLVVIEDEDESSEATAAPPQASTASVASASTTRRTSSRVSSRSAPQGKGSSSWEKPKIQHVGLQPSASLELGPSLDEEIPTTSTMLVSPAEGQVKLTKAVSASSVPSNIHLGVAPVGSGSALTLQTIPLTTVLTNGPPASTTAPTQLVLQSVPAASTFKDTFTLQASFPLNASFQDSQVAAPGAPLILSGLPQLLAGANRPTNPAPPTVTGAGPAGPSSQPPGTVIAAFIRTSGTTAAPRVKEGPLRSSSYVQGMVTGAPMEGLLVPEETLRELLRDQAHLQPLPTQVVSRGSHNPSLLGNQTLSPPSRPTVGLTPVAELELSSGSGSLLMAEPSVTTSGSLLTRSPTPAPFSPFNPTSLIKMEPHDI
A further experiment addresses T3, ELK4 (Homo sapiens, UniProt P28324-2 1-405).
T3 sequence: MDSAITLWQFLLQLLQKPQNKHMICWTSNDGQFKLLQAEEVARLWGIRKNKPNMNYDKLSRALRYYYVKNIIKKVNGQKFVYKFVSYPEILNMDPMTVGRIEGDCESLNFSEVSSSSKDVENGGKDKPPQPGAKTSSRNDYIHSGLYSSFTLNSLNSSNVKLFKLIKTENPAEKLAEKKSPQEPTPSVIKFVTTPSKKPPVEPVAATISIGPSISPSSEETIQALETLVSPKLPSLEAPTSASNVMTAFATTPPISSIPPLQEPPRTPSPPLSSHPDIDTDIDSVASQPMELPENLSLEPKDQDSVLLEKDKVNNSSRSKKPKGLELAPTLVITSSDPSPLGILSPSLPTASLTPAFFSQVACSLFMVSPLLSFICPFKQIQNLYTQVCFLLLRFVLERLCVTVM
The note with it: protein: recombinant; tags: N-terminal GST; dsDNA, one strand shown. The essentials: as §1

The target of a further experiment is T4, ETV2 (Homo sapiens, UniProt O00321 1-342).
T4 sequence: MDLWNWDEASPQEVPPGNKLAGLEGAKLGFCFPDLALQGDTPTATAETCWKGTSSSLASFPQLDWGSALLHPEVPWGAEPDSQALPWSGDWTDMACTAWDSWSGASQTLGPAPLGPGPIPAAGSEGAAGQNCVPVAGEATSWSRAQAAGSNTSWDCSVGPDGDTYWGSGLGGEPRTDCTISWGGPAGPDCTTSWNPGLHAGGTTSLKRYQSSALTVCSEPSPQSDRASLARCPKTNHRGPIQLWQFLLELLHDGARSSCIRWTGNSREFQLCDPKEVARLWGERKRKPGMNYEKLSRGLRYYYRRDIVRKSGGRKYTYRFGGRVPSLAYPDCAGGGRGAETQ
The note with it: protein: recombinant; tags: N-terminal GST; dsDNA, one strand shown. The essentials: as §1

For another experiment, the target named is T5, ELF3 (Homo sapiens, UniProt P78545 1-371).
T5 sequence: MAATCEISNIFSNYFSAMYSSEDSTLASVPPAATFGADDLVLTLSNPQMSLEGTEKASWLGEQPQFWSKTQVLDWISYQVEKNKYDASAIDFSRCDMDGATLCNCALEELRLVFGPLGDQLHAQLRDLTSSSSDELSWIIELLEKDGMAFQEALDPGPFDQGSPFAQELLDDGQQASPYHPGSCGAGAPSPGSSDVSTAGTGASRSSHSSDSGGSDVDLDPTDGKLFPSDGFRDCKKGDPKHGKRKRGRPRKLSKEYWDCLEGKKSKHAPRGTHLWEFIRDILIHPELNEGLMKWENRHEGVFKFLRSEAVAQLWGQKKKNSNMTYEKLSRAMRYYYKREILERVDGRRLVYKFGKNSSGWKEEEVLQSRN
The note with it: protein: recombinant; tags: N-terminal GST; dsDNA, one strand shown. Put shortly: as §1

The target of a further experiment is CRX (Homo sapiens, UniProt O43186 1-299). The note with it: protein: recombinant; tags: N-terminal GST; dsDNA, one strand shown. The essentials:
as §1

The target in a further experiment is ETV1 (Homo sapiens, UniProt P50549 1-477). The settings on record: protein: recombinant; tags: N-terminal GST; dsDNA, one strand shown. Put shortly: as §1
ETV1, sequence (P50549 whole entry): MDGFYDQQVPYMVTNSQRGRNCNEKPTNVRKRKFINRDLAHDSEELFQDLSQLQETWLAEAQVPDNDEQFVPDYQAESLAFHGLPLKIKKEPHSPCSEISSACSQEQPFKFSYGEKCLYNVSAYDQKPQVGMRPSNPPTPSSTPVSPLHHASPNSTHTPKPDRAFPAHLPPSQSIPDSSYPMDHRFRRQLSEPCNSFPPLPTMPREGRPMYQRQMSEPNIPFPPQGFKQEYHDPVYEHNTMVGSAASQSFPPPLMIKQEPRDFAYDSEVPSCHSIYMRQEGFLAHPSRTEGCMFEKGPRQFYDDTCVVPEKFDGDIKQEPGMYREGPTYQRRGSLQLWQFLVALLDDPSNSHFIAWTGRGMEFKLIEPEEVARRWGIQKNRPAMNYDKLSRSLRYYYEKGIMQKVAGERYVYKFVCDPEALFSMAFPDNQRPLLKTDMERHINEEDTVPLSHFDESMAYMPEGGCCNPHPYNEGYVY
Another experiment concerns the target T6, ERF (Homo sapiens, UniProt P50548 1-548).
T6 sequence: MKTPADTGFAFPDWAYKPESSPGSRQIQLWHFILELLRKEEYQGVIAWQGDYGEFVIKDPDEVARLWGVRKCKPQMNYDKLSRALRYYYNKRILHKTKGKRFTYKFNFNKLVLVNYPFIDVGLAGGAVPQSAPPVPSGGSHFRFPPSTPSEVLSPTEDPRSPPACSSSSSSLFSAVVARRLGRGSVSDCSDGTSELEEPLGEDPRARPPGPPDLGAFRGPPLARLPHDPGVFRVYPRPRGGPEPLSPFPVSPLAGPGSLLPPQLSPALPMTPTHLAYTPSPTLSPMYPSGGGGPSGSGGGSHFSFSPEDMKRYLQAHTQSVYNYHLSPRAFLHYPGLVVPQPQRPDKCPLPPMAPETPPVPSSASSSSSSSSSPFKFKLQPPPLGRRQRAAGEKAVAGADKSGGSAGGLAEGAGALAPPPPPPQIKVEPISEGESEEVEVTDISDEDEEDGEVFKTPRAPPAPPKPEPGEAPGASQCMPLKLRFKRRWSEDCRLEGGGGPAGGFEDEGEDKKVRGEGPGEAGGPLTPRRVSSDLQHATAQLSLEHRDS
The settings on record: protein: recombinant; tags: N-terminal GST; dsDNA, one strand shown. Put shortly: as §1

The target in the next experiment is T7, ETV3L (Homo sapiens, UniProt Q6ZN32 1-361).
T7 sequence: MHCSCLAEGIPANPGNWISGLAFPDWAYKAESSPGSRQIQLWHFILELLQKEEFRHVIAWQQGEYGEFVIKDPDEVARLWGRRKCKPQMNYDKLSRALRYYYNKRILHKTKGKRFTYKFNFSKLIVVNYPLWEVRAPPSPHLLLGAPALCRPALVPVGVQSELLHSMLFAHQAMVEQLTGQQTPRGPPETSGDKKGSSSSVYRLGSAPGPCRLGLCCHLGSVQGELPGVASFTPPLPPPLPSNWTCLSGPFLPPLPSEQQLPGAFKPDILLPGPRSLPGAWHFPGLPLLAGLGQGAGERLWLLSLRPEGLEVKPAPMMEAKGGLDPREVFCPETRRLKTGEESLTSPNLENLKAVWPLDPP
The note with it: protein: recombinant; tags: N-terminal GST; dsDNA, one strand shown. Put shortly: as §1

The next experiment has as its target T8, ETS2 (Homo sapiens, UniProt P15036 1-469).
T8 sequence: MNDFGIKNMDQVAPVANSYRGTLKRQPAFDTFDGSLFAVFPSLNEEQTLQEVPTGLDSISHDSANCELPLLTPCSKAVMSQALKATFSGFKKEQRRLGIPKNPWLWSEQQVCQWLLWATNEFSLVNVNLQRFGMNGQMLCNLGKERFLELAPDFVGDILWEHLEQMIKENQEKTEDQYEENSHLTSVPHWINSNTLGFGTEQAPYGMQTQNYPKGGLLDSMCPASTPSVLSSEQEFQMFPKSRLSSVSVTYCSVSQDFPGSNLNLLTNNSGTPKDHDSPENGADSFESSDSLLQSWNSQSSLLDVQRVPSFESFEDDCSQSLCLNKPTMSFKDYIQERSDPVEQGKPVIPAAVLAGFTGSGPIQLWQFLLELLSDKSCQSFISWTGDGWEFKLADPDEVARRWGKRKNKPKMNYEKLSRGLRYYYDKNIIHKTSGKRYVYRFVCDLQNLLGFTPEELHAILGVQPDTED
The note with it: protein: recombinant; tags: N-terminal GST; dsDNA, one strand shown. Put shortly:
as §1

The next experiment deals with T9, SPDEF (Homo sapiens, UniProt O95238 1-335).
T9 sequence: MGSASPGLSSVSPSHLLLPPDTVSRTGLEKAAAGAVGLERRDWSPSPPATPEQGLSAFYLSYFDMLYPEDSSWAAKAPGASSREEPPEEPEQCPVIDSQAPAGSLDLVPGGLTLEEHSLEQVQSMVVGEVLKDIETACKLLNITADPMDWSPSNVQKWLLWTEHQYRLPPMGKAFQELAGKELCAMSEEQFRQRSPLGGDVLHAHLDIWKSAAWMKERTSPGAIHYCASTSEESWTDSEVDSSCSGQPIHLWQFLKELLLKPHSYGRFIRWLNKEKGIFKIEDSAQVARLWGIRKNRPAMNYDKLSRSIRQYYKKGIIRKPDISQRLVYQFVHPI
The settings on record: protein: recombinant; tags: N-terminal GST; dsDNA, one strand shown. The essentials: as §1

A further experiment concerns the target T10, ETV7 (Homo sapiens, UniProt Q9Y603 1-341).
T10 sequence: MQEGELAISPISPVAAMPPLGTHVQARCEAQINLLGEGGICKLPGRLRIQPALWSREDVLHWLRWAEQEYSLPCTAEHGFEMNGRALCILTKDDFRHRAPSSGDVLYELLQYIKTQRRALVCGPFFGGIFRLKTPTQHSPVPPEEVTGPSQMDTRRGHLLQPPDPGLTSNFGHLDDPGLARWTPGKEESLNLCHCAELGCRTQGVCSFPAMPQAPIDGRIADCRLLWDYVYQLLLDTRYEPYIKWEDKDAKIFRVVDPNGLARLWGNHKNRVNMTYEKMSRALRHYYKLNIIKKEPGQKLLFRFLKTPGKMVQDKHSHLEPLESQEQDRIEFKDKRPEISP
The settings on record: protein: recombinant; tags: N-terminal GST; dsDNA, one strand shown. Put shortly: as §1

A further experiment deals with T11, ELF5 (Homo sapiens, UniProt Q9UKW6-2 1-255).
T11 sequence: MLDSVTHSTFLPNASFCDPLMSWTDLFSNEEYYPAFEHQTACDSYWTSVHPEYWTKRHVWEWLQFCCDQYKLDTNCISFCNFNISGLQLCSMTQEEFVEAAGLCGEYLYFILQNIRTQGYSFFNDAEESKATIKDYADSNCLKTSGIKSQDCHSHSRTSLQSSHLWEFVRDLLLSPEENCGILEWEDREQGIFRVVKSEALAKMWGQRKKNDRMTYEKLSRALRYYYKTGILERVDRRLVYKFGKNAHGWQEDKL
The note with it: protein: recombinant; tags: N-terminal GST; dsDNA, one strand shown. Put shortly: as §1

The target of a further experiment is T12, ETV3 (Homo sapiens, UniProt P41162-2 1-143).
T12 sequence: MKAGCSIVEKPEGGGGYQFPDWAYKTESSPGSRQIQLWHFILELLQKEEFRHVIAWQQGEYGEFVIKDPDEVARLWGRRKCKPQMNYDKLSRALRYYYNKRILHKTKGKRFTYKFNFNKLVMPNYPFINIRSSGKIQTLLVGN
The settings on record: protein: recombinant; tags: N-terminal GST; dsDNA, one strand shown. The essentials: as §1

Another experiment concerns the target ETV6 (Homo sapiens, UniProt P41212 1-452). The settings on record: protein: recombinant; tags: N-terminal GST; dsDNA, one strand shown. Put shortly:
as §1

HSF1, sequence (Q00613 whole entry): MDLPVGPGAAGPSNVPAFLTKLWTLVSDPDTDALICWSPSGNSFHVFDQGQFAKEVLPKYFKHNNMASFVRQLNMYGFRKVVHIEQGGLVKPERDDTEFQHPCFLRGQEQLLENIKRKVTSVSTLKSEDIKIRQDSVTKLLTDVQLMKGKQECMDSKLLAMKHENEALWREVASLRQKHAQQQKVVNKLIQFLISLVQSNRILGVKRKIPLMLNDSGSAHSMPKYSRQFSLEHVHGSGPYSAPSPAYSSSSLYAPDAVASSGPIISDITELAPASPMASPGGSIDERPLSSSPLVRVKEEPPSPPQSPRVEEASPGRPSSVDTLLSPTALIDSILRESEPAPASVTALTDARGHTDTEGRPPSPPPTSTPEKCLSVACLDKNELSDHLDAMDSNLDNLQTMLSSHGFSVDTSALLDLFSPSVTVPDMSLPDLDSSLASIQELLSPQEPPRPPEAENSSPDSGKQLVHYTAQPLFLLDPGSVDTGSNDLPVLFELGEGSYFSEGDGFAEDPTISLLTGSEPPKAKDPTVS
ETV6, sequence (P41212 whole entry): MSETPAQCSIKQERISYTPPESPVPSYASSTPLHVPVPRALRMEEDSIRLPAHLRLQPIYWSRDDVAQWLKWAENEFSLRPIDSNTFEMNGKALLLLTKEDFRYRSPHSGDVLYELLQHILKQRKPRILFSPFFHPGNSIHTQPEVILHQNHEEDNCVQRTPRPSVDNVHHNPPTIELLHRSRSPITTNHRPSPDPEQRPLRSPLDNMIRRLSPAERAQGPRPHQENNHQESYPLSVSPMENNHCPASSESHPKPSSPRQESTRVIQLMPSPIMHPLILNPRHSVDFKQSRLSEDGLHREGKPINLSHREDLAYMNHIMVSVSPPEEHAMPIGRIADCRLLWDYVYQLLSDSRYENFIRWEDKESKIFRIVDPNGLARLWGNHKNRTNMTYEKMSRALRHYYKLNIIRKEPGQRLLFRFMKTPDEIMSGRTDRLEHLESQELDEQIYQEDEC
CRX, sequence (O43186 whole entry): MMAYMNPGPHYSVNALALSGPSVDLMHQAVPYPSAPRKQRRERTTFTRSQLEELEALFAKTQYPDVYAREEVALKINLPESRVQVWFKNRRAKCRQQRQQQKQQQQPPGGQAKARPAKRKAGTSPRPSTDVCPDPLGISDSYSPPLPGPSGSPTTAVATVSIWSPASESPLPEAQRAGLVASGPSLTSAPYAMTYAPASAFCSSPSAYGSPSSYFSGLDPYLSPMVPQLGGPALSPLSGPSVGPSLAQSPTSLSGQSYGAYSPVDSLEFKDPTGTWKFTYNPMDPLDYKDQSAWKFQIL

As for ATGGCA, the binding signal with FEV was 1.44 fold enrichment (6-mer frequency, TF over GST control); with ETV5, 1.28 fold enrichment (6-mer frequency, TF over GST control); in the experiment with HSF1, 1.1 fold enrichment (6-mer frequency, TF over GST control); with SPIC, 1.21 fold enrichment (6-mer frequency, TF over GST control); in the experiment with ELF4, 1.2 fold enrichment (6-mer frequency, TF over GST control); in the experiment with ELK4, 1.15 fold enrichment (6-mer frequency, TF over GST control). In addition, the binding signal in the experiment with ETV2 was 1.31 fold enrichment (6-mer frequency, TF over GST control); with ELF3, 1.28 fold enrichment (6-mer frequency, TF over GST control); with CRX, 1.11 fold enrichment (6-mer frequency, TF over GST control); with ETV1 it was 1.27 fold enrichment (6-mer frequency, TF over GST control); with ERF, 1.23 fold enrichment (6-mer frequency, TF over GST control); with ETV3L, 1.2 fold enrichment (6-mer frequency, TF over GST control). The binding signal was 1.15 fold enrichment (6-mer frequency, TF over GST control) with ETS2; 1.1 fold enrichment (6-mer frequency, TF over GST control) with SPDEF; 1.24 fold enrichment (6-mer frequency, TF over GST control) with ETV7; 1.26 fold enrichment (6-mer frequency, TF over GST control) with ELF5; 1.3 fold enrichment (6-mer frequency, TF over GST control) with ETV3; 1.28 fold enrichment (6-mer frequency, TF over GST control) with ETV6.
